# Assay results as given in the supplement of paper PMC10338343.
# ± gives the standard deviation.
# Tested on: MILI (PIWIL2) piRISC loaded with L1MC piRNA (26 nt)
# Assay: pre-steady-state target cleavage rate (min^-1); guide: L1MC piRNA 5'p-UAACUAAAUACUAUGCAAGCUGUAGG; MIWI and MILI are mouse PIWI proteins and EfPiwi is from a freshwater sponge; tags in brackets are library labels; higher = faster piRNA-guided slicing of the target
# Details: auxiliary factor: 500 nM mouse GTSF1
# How it was run: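 Cleave-'n-Seq reactions paired 0.1 nM transcribed, DNA-blocked target RNA library with 1 nM active affinity-purified piRISC holding one synthetic guide, plus or minus 500 nM GTSF1 partner protein, in HEPES–potassium acetate buffer at 33 °C for 0–8 or 0–960 min. After sequencing of uncleaved targets and normalisation to depth and weakly complementary targets, the pre-steady-state cleavage rate was taken from a burst-and-steady-state fit. Three trials were pooled, and k3 was capped at 0.0001 min^-1.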
row,Sequence,pre-steady-state target cleavage rate
1,UCCUGGAACAGCUUGCAAUCUAUUUAGUAA,0.025 ± 0.0099
2,UCCUGGAUCAGCAAGCAUAGUAUUUUCAAA,0.024 ± 0.0074
3,UCCUGGAACAGCUUGCAUAGGAUUUAGUUA,0.00777 ± 0.0035
4,UCCUGCUACAGCAACCAUAGUAUUUAGUAA,0.35 ± 0.063
5,UCCUGGAUGAGCAACCAUAGUAUUUAGUAA,0.0492 ± 0.016
6,UCCUGGAUGUCCUAGCAAAGUAUUUAGUUA,0.00585 ± 0.0032
7,UCCUGGAUGUGCUUGGAUAGAAUUUAGUUA,0.00729 ± 0.0047
8,UCCUGGUACAGCUUGCAUAGUUUUUACUUA,0.0154 ± 0.008
9,UCCUGGAUGUGCUUCCAUUGUAUUUAGUUA,0.0206 ± 0.0071
10,UCCUCCUACAGCUUGGUUAGUAUUUUCAAA,0.0137 ± 0.007
11,UCCUGGAUGUCGAUGCAUAAUAUUUAGUUA,0.0556 ± 0.013
12,UCCUGCAUGAGCUUGCAUAGUAUUUACAAA,0.0926 ± 0.026
13,UCCUGCUACAGCUUGCAAUCUAUUUAGUAA,0.0639 ± 0.022
14,UCCUGGAUGUGCUUGGAUAGUAUUUAGUAA,0.117 ± 0.021
15,UCCUGGAUCAGCUUGCUAUGUAUUUACAAA,0.00475 ± 0.0036
16,UCCUGGAACAGCUUGCAUAGUAUUUAGCUUA,0.195 ± 0.047
17,UCCUGGUUGUGCUUGCAUAGUAUUUACAAA,0.00786 ± 0.0048
18,UCCUCCUACAGCUAGCAUAGUAUUUUCAAA,0.137 ± 0.027
19,UCCUGGAUCAGCUUGCAUAUAUUUAGUUA,0.0263 ± 0.0067

row,Sequence,pre-steady-state target cleavage rate
1,UCCUGGAUGUGCUUGCAUAGUAUAUAGUUA,0.083 ± 0.014
2,UCCUGGUAGAGCUUGCAUAGAAUUUAGUUA,0.0311 ± 0.0054
3,UCCUGGAUGUGCUUGCAUAGUAUUAGUUA,0.0236 ± 0.0068
4,UCCUGGAUGUCCAACCAUAGUAUUUAGUUA,0.00412 ± 0.004
5,UCCUGGAACAGCUUGCAUACUAUAUAGUUA,0.0332 ± 0.0099
6,UCCUGGAUCAGCUUGGAUAGUAUUUACUUA,0.107 ± 0.026
7,UCCUGGAUGUGGUUGCAUAGUAUUUAGAUA,0.0485 ± 0.021
8,UCCUGGAACAGCUACGAUAGUAUUUAGUAA,0.142 ± 0.02
9,UCCUGGAUGUCGAUGCAUAGUAUUUUGUUA,0.0682 ± 0.016
10,UCCUGGAUGAGCUUGGUAAGUAUUUAGUAA,0.00762 ± 0.0042
11,UCCUGGAUGUCCAUGCUUAGUAUUUAGUUA,0.0223 ± 0.0087
12,UCCUGGAACUCCUUGCAUAGUAUUUUCAAA,0.0315 ± 0.0074
13,UCCUCCUACAGCUUGCAUAGUUAUUACAAA,0.0124 ± 0.0054
14,UCCUGGAUGACCUUGCAUAGUAUUUACAAA,0.114 ± 0.033
15,UCCUGGUACAGCUUGCAGUAGUAUUUAGUUA,0.00495 ± 0.0037
16,UCCUGGAUGUGCUUGCAUAGUAUUUAGGUA,0.0373 ± 0.011
17,UCCUGGAUGUCCUUGCAUAGUAUUUUGUUA,0.0499 ± 0.0089
18,UCCUCCUACAGCUUGCAUACUAUUUUCAAA,0.0677 ± 0.018

# Same assay, conditions: auxiliary factor: none (no GTSF1)
row,Sequence,pre-steady-state target cleavage rate
1,UCCUGCUACAGCUUGCAUAGAUAUUAGAAA,< 0.0001
2,UCCUGGAUGUCGAAGCAUGUAUUUAGUUA,< 0.0001
3,UCCUGGAUCAGCAACCAUAGUAUUUACAAA,< 0.0001
